Source: PubChem
An excerpt weighted towards active compounds, which were near 0.9% of everything screened.
SRC3 TRFRET art – TR-FRET artefact, counter-screen to PPARgamma/SRC-3 agonist assay; PPARgamma/SRC-3 format; stronger effect = higher value; TR-FRET ratio at 8 µM; hit rate 0.39% among 99,000; AID 1048
SRC2 TRFRET art – counter-screen for PPARgamma SRC-2 recruitment agonists: TR-FRET artefact. hit rate 0.4% among 200,000. stronger effect = higher value. TR-FRET ratio at 8 µM
SRC1 TRFRET art – flags TR-FRET format artefacts in PPARgamma SRC-1 recruitment agonist screen; TR-FRET detection artefact counter-screen, emission ratio; stronger effect = higher value; TR-FRET ratio at 8 µM; hit rate 0.34% among 99,000; AID 1051; in the data active means TR-FRET ratio above about 2300
PPARg SRC-2 ag – promotes SRC-2 coactivator recruitment by human PPARgamma. PPARgamma LBD-SRC-2 recruitment, biochemical. activation, % at 8 µM. hit rate 0.34% among 200,000. P37231; in the data active means activation above about 22%;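 further: 0% = vehicle and 100% = reference agonist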
Target sequence (P37231 whole entry, looked up, the tested form may be a part): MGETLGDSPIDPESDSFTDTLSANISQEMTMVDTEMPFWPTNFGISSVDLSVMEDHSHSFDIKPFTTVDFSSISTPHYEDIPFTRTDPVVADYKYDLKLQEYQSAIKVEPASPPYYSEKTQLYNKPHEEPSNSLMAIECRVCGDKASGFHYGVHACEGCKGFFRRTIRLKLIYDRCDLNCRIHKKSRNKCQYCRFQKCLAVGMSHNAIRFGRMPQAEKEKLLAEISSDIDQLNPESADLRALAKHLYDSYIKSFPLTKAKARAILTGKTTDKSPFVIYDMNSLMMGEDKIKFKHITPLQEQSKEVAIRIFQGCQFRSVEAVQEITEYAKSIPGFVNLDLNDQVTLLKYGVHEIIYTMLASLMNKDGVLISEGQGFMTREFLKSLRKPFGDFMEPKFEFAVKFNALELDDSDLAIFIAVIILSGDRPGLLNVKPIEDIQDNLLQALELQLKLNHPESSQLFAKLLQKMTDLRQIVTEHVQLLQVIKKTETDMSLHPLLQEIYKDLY
PPARg SRC3 recr – agonists of human PPARgamma SRC-3 coactivator recruitment | activation, % at 8 µM | hit rate 0.26% among 200,000 | biochemical PPARgamma/SRC-3 coactivator recruitment assay | P37231; in the data active means activation above about 23%;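 further: 0% = DMSO and 100% = reference agonist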
PPARg SRC-1 ag – agonists of human PPARgamma SRC-1 coactivator recruitment; P37231; PPARgamma-SRC-1 coactivator recruitment biochemical assay; activation, % at 8 µM; hit rate 0.41% among 200,000; in the data active means activation above about 19%;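 further: 0% = DMSO and 100% = reference agonist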
* hit, by the source's call; / = no result shown. Unless noted, no stated cut-off is given here; in the data, active means TR-FRET ratio above about 2000; inactive means the rest.

SMILES	SRC3 TRFRET art	SRC2 TRFRET art	SRC1 TRFRET art	PPARg SRC-2 ag	PPARg SRC3 recr	PPARg SRC-1 ag
CCOc1ccc(CCNC(=O)CSc2nn(-c3ccc(C)c(Cl)c3)c(=S)s2)cc1OCC	1533	1407	2577*	3.2	0.9	29.9*
CC(C)N1CCN(Cc2ccc(Oc3ncccn3)cc2)CC1CCO (stereo unspecified)	1564	1545	2154	-3.6	2.4	21.3*
Cc1nc2cc(C(=O)O)ccc2n1-c1ccc(F)cc1F	/	1608	/	5.7	5.9	0.2
CCN(CC)c1ccc(N=Cc2ccc(N(CC)CC)cc2O)cc1	/	1964	/	27.4*	41.2*	14.2
CSc1nc2ccc3nc(NC(=O)c4cccs4)sc3c2s1	/	1442	/	-5.0	-2.4	40.6*
CC1=CC(C)(C)N(C(=O)CNC2CCCC2)c2cc(C)ccc21	1653	1330	1658	9.9	-0.5	4.3
Cc1ccc(S(=O)(=O)N[C@H](C(=O)OCC(=O)N2N=C(c3ccc(Cl)cc3)CC2c2ccco2)C(C)C)cc1 (stereo partly specified)	1634	1651	1818	2.4	2.4	-3.5
COc1cccc(Nc2nnc(SCC3CCCCO3)s2)c1 (stereo unspecified)	1663	2017*	1883	-0.8	6.7	-4.4
O=C(Cc1sc(-c2ccccc2)nc1-c1ccccc1)Nc1ccc(Cl)cc1	/	1545	/	-1.3	-0.7	6.4
Clc1ccc(-c2ccc(C=Nc3ccc(N4CCOCC4)cc3)o2)c(Cl)c1	1761	2149*	2177	12.8	1.7	7.3
O=C(CC1NCCNC1=O)Nc1ccc([N+](=O)[O-])cc1 (stereo unspecified)	1613	1771	2052	5.6	2.5	-0.8
COc1ccc(NS(=O)(=O)c2ccc(N3CCCC3)c(NC(=S)Nc3cccc(S(=O)(=O)N(C)C)c3)c2)cc1	2049	1957	2504*	-8.0	-2.6	4.1
Cc1nn(CC(=O)Nc2cccnc2)c(C)c1[N+](=O)[O-]	1404	1582	1776	-1.0	-0.2	-2.8
CC(=O)C(Cc1cccc(F)c1)(Cc1cccc(F)c1)C(C)=O	1404	1444	1686	0.5	4.0	-2.1
c1csc(CNc2ccc3c(c2)OCCO3)c1	1463	1372	1796	12.5	3.5	-2.8
COc1cccc(-c2nnc3sc(-c4ccccc4)nn23)c1	1488	1625	1880	9.1	0.1	5.6
N#Cc1cccc(NC(=O)CSc2ccc3c4c(cccc24)C(=O)c2ccccc2-3)c1	/	1641	/	6.0	19.2	5.7
CCCCNC(=O)/C(C#N)=C/c1ccc(F)cc1F	1540	1652	1614	-9.9	2.0	-6.7
COc1ccc(C2(CNC(=O)/C=C\c3ccco3)CCCC2)cc1OC	/	1498	/	1.6	-5.5	40.8*
O=C(O)/C=C/C(=O)N1CCN(c2cccc(Cl)c2)CC1	1499	1597	1766	0.6	-4.7	-4.8
CC(C)(C)NC(=O)CSc1nnc(-c2ccco2)n1Cc1ccco1	1540	2029*	1846	13.0	2.8	4.7
CSCCNC(C)=O	/	2040*	/	24.4*	2.2	-1.1
COc1ccc(CC(=O)Nc2cccc(SC)c2)cc1OC	1801	1603	1881	13.6	1.6	12.0
COc1ccc(S(=O)(=O)N2CCC(N3CCN(Cc4ccccc4)CC3)CC2)cc1	1572	1489	1599	-2.7	-4.0	-2.9
COc1cccc(NC(=S)NCc2ccc3c(c2)cc(C)n3C)c1	2011	1922	2579*	-1.1	-0.3	2.6
SMILES	SRC3 TRFRET art	SRC2 TRFRET art	SRC1 TRFRET art	PPARg SRC-2 ag	PPARg SRC3 recr	PPARg SRC-1 ag
COc1ccc(NC(=O)CSc2ccc3c4c(cccc24)C(=O)c2ccccc2-3)cc1	/	1589	/	-5.5	42.8*	13.9
CN1/C(=C\C(=O)COc2ccc3c(c2)OCO3)C(C)(C)c2ccccc21	/	2258*	/	-3.8	0.2	9.2
CC(C)C[C@H](NC(=O)OC(C)(C)C)c1nnc(SCc2cccc(F)c2)o1	/	1571	/	0.4	6.3	14.7
COc1ccc(S(=O)(=O)N2CCN(C3Cc4ccccc4C3)CC2)cc1	2079*	1352	1748	-1.2	6.4	-6.3
CN1C(=O)C(C(=O)NC(C)(C)C)C2c3ccccc3OC13CCCCC23 (stereo unspecified)	/	1398	/	-6.5	-2.6	-9.4
Cn1c(=O)c2c(nc(SCC(=O)NCc3ccco3)n2C)n(C)c1=O	/	1715	/	15.0	4.1	1.5
O=C(N/N=C/c1cnc(N2CCCCC2)s1)c1ccc(Cl)cc1	1706	1811	1954	6.3	4.5	21.1*
COc1ccc(-n2cc(CNCc3cnc4ccccn34)c(-c3cccc(F)c3)n2)cc1	1667	1612	1895	0.1	1.4	8.2
CCOc1nc(-c2ccccc2)ccc1-c1noc(-c2cccs2)n1	/	1549	/	2.9	-5.5	33.7*
Cc1cc2nc(-c3ccc(SCc4ccc(C#N)cc4)nc3)[nH]c2cc1C	/	2209*	/	12.0	9.7	4.6
O=C(C1=C[C@@H](c2ccc(C(F)(F)F)cc2)C[C@@H](OCCCCO)O1)N1CCN(Cc2ccc3c(c2)OCO3)CC1	1594	1423	1799	-0.4	31.6*	9.7
Cc1ccc(Cn2cc(SCC(=O)Nc3nccs3)c3ccccc32)cc1	/	2880*	/	-1.6	1.7	-5.4
C=CCn1c(SCC(=O)NCc2ccc3c(c2)OCO3)nc2scc(-c3ccccc3)c2c1=O	/	1974*	/	5.3	1.9	8.7
CCc1ccc2oc(C(=O)Nc3ccc(S(N)(=O)=O)cc3)c(C)c2c1	1772	1875	2324*	8.1	3.5	1.1
CCN1CCN(S(=O)(=O)CC2(C)C3CCC2(C)C(=O)C3Br)CC1 (stereo unspecified)	1641	1410	1667	-1.6	1.7	-0.6
Cn1nnnc1SCC(=O)Nc1cc(S(=O)(=O)N2CCCC2)ccc1Cl	1595	1756	1762	15.3	1.1	3.1
COc1ccc2nc(SCC(=O)N3CCN(c4ccc(F)cc4)CC3)c(C#N)cc2c1	/	2728*	/	13.2	7.2	11.9
CCOC(=O)c1nn(-c2ccc(Cl)cc2)c2nc(-c3ccc(C)cc3)c(C#N)c(=O)n12	/	1733	/	-0.4	51.9*	7.5
CCOc1ccccc1C(=O)Nc1ccc(-n2nncc2C(C)(C)C)cc1	1565	1519	1444	4.2	2.1	-11.3
Cc1ccc(NC(=O)c2sc3nc(C)nc(N4CCN(c5ccccn5)CC4)c3c2C)c(C)c1	2659*	2163*	3496*	-3.5	-2.2	4.3
N#CC1=C(N)SC(N)=C(C#N)C1c1ccoc1	/	2095*	/	30.7*	28.3*	20.9*
COc1ccc2[nH]c3c(Cl)ncnc3c2c1	1712	1577	1758	-0.2	2.2	0.6
COc1ccc(N2CCN(C(=O)NC3CC(=O)N(c4ccc(OC)cc4)C3)CC2)cc1 (stereo unspecified)	1647	1703	1876	2.8	0.1	5.3
COc1ccccc1C(=O)C1CCCN(C(=O)CSc2ccccn2)C1 (stereo unspecified)	1487	1688	1966	23.5*	3.2	3.8
O=C(O)C1=C[C@H](c2csc3ccccc23)C[C@H](OCCCCO)O1	1554	1442	1808	-3.3	-7.1	1.5
CN=C(Nc1ccc(C(=O)OC)s1)c1ccc(Cl)cc1	1316	1440	1709	1.1	4.0	-2.5
